{"source": "PubChem BioAssay (NCATS)", "note": "Active and inactive are the calls of the source. Calls follow the shape of the dose curve; as a rule, active = well fitted cell-killing curve with a large enough effect; inconclusive = small, poorly fitted or top-dose-only effect; inactive = flat fitted curve, though single readings scatter.", "data": [{"assay": "MultiTox-Fluor Cytotoxicity Assay - LYMP1-003 - Live Cells (AID 962);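 also: 0% = DMSO only and full loss = 92 µM tetraoctylammonium bromide; cytotoxic hits lower the live-cell protease signal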", "details": "LYMP1-003 lymphoblastoid cells, MultiTox-Fluor live-cell protease fluorescence; series mostly up to 92.2 µM; activity change, negative = fewer live cells: at the top concentration", "excerpt": "NIH Chemical Genomics Center [NCGC]\nNIH Molecular Libraries Screening Centers Network [MLSCN]\nNational Institutes of Environmental Health Sciences [NIEHS]\nNational Toxicology Program [NTP]\nWe have developed a 1536-well cell-based assay for quantitative high throughput screening (qHTS) against a number of cell lines to determine in vitro cytotoxicity of small molecules. This particular assay uses a human lymphoblastoid cell line (LYMP1-003) purchased from Coriell Institute.\nNCGC Assay Protocol Summary:\nThe MultiTox-Fluor Cytotoxicity Assay (Promega) is a homogeneous method to simultaneously measure the relative number of live and dead cells in culture by detecting changes in cell membrane integrity. There are two fluorogenic peptide substrates in the assay reagent. Viable cells are determined when the cell-permeant substrate (GF-AFC) enters the cell and is cleaved by protease from live cells resulting in liberated fluorophore. This live-cell protease activity restricted to viable cells is proportional to cell number. The dead cells are determined by using fluorogenic cell-impermeant peptide substrate (bis-AAF-R110) which cleaved by dead cell proteases leaking from damaged cell membrane.\nUsing the MultiTox-Fluor Cytotoxicity Assay, the relative number of live cells was measured in the lymphoblastoid cell line with complete culture medium following compound treatment for 16 hours. The assay was performed in opaque black Kalypsys 1536-well plates. In the screen, tetraoctylammonium bromide was used as positive control. Library compounds were measured for their ability to cause acute toxicity in the cell line, as reflected by a decrease in live cell protease activity, in a concentration-dependent manner. […] AC50 values were determined from concentration-response data modeled with the standard Hill equation.\nqHTS protocol for MultiTox-Fluor Cytotoxicity assay\n[Step] [Parameter] [Value] [Description]\n1. Reagent; 5 uL; 2500 lymphoblastoid cells/well\n2. Time; 5 hr; 37 C incubation\n4. Controls; 23 nL; Tetraoctylammonium bromide 6.4pM to 92 uM\n5. Time; 16 hr; 37 C incubation\n6. Reagent; 5 uL; MuliTox-Fluor Assay reagent\n7. Time; 60 min; Room Temperature\n8. Detection; live-cell fluorescence (Ex/Em=405/510); EnVision plate reader\nKeywords: cell viability, cytotoxicity, lymphoblastoid cell line, fluorescence, NTPHTS, NTPHTS_NCGC, NIEHS, EPA, DSSTox, MLSMR, MLSCN, NIH Roadmap, qHTS, NCGC", "values": [{"smiles": "O=[N+]([O-])c1ccc(Cl)c(Cl)c1Cl", "activity change, negative = fewer live cells": "-7.38% (inactive)"}, {"smiles": "CC(C)(Cl)[N+](=O)[O-]", "activity change, negative = fewer live cells": "-0.748% (inactive)"}, {"smiles": "Clc1ccc(C(c2ccccc2Cl)C(Cl)(Cl)Cl)cc1", "note": "(stereo not given)", "activity change, negative = fewer live cells": "-4.29% (inactive)"}, {"smiles": "Cc1cc(C)cc(OP(=O)(Oc2cc(C)cc(C)c2)Oc2cc(C)cc(C)c2)c1", "activity change, negative = fewer live cells": "-0.821% (inactive)"}, {"smiles": "[O-][Cl+2]([O-])O", "activity change, negative = fewer live cells": "-8.43% (inactive)"}, {"smiles": "ClCCBr", "activity change, negative = fewer live cells": "-2.21% (inactive)"}, {"smiles": "C/C=C/C=O", "activity change, negative = fewer live cells": "-3.8% (inactive)"}, {"smiles": "CC(C)[N+](=O)[O-]", "activity change, negative = fewer live cells": "-3.21% (inactive)"}, {"smiles": "CC(Cl)CCl", "note": "(stereo not given)", "activity change, negative = fewer live cells": "0.0904% (inactive)"}, {"smiles": "C=COC(C)=O", "activity change, negative = fewer live cells": "-3.24% (inactive)"}, {"smiles": "O=[N+]([O-])c1cc(Cl)c(Cl)c(Cl)c1", "activity change, negative = fewer live cells": "-0.22% (inactive)"}, {"smiles": "CCBr", "activity change, negative = fewer live cells": "-0.51% (inactive)"}, {"smiles": "c1ccc(OCC2CO2)cc1", "note": "(stereo not given)", "activity change, negative = fewer live cells": "-4.63% (inactive)"}, {"smiles": "Oc1cc(Cl)cc(Cl)c1", "activity change, negative = fewer live cells": "-2.78% (inactive)"}, {"smiles": "N#CCCCCC#N", "activity change, negative = fewer live cells": "8.25% (inactive)"}, {"smiles": "CC(C#N)CCC#N", "note": "(stereo not given)", "activity change, negative = fewer live cells": "-1.8% (inactive)"}, {"smiles": "Cc1ccc(N)cc1C", "activity change, negative = fewer live cells": "-5.84% (inactive)"}, {"smiles": "Oc1cccc(Cl)c1", "activity change, negative = fewer live cells": "-3.01% (inactive)"}, {"smiles": "Oc1cccc(Cl)c1Cl", "activity change, negative = fewer live cells": "-6.44% (inactive)"}, {"smiles": "CC(Cl)(Cl)Cl", "activity change, negative = fewer live cells": "-3.21% (inactive)"}, {"smiles": "C=CC#N", "activity change, negative = fewer live cells": "-3.16% (inactive)"}, {"smiles": "Cc1ccc(N=C=O)cc1N=C=O", "activity change, negative = fewer live cells": "-6.78% (inactive)"}, {"smiles": "C[N+](=O)[O-]", "activity change, negative = fewer live cells": "-3.94% (inactive)"}, {"smiles": "CC(=O)NNc1ccccc1", "activity change, negative = fewer live cells": "-11.5% (inactive)"}, {"smiles": "c1ccc(NNc2ccccc2)cc1", "activity change, negative = fewer live cells": "-3.44% (inactive)"}, {"smiles": "CSSC", "activity change, negative = fewer live cells": "-8.18% (inactive)"}, {"smiles": "Cc1ccc([N+](=O)[O-])cc1", "activity change, negative = fewer live cells": "-10.4% (inactive)"}, {"smiles": "ClC(Cl)c1ccccc1", "activity change, negative = fewer live cells": "-5.61% (inactive)"}, {"smiles": "CN=C=O", "activity change, negative = fewer live cells": "-2.67% (inactive)"}, {"smiles": "Oc1ccc(Cl)c(Cl)c1Cl", "activity change, negative = fewer live cells": "-2.03% (inactive)"}, {"smiles": "c1ccc(C2CO2)cc1", "note": "(stereo not given)", "activity change, negative = fewer live cells": "-4.35% (inactive)"}, {"smiles": "C/C=C/CC#N", "activity change, negative = fewer live cells": "-9.92% (inactive)"}, {"smiles": "BrCC(Br)(Br)Br", "activity change, negative = fewer live cells": "-8.9% (inactive)"}, {"smiles": "C=CC(=O)OCC(C)C", "activity change, negative = fewer live cells": "-3.62% (inactive)"}, {"smiles": "O=[N+]([O-])c1ccc(Cl)cc1", "activity change, negative = fewer live cells": "-1.31% (inactive)"}, {"smiles": "Nn1cnnc1", "activity change, negative = fewer live cells": "2.49% (inactive)"}, {"smiles": "O=[N+]([O-])c1cc(Cl)c(Cl)cc1Cl", "activity change, negative = fewer live cells": "-2.78% (inactive)"}, {"smiles": "CCCCOCC1CO1", "note": "(stereo not given)", "activity change, negative = fewer live cells": "-5.05% (inactive)"}, {"smiles": "Cl/C=C/CCl", "activity change, negative = fewer live cells": "-4.8% (inactive)"}, {"smiles": "Nc1cc(Cl)cc(C(=O)O)c1Cl", "activity change, negative = fewer live cells": "-3.64% (inactive)"}]}]}
